From PubChem
IL1B secr inh: qHTS for Inhibitors of Inflammasome Signaling: IL-1-beta AlphaLISA Primary Screen; activity change, % at 57.5 µM; THP-1 LPS/ATP IL-1B secretion, AlphaLISA, 16 h; hits give low values; 4.7% of 360,000 active; in the data active = activity change below about -50%; inconclusive = mostly about -30% to -49%
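THP-1 cells pretreated 1 hr with compounds (up to 57.5 uM final), then stimulated with LPS (250 ng/mL final) plus ATP (1.25 mM final); secreted IL-1B measured by AlphaLISA after 16 hr, decreased signal indicating inhibition.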
PINK1 expr mod: A Quantitative High throughput Screen to Identify Chemical Modulators of PINK1 Expression. PINK1 immunofluorescence, high-content cytometry, 24 h. Potency, µM (series often up to 76.6 µM), actives largely listed as activators. 0.2% of 410,000 active. AID 624263, 2012; active = well fitted activation curve with a large enough effect; inconclusive = small, poorly fitted or top-dose-only effect; cell line not stated here; also: nearly all actives have a fitted effect of over 65% in size
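Stable cell line, 250 cells/well, 12 h attachment; compounds pinned at 5 concentrations, 24 h; CCCP control. Fixed with nuclear dye, primary antibodies 12 h at 10 degrees C, secondary plus cell stain; laser-scanning cytometer read.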
SW480 rereplic: A quantitative high throughput screen for small molecules that induce DNA re-replication in SW480 colon adenocarcinoma cells. SW480 DNA re-replication, Hoechst DNA content imaging, 48 h. Potency, µM (titrated, usually from 46.1 µM), most hits filed as activators. 1.8% of 340,000 active; also: nearly all actives have a fitted effect of over 55% in size
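SW480 cells exposed to compounds for 48 hr at 37 C, 5% CO2, then Hoechst-stained 40 min. Nuclear DNA content imaged by fluorescence scanning (405 nm excitation, 500-530 nm emission); re-replication scored as increased high-intensity nuclei.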
MCF10A rerep: A quantitative high throughput screen for small molecules that induce DNA re-replication in MCF 10a normal breast cells; 2.9% of 350,000 active; MCF 10A DNA re-replication, Hoechst nuclear intensity, 48 h; Potency, µM (highest dose often 46.1 µM), usual class: activators; AID 624296, 2012; also: nearly all actives have a fitted effect of over 50% in size
ATXN2 expr inh: Primary qHTS for Inhibitors of ATXN expression; AID 1745845, 2022; 0.72% of 360,000 active; Potency, µM (doses to about 57 µM), hits mostly inhibitors; HEK-293 ATXN2-luciferase reporter, luminescence, 24 h; also: nearly all actives have a fitted effect of over 55% in size
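ATXN2-luciferase reporter cells (luciferase flanked by upstream and downstream ATXN2 gene portions) were treated 24 h at 37 °C with compounds at up to 57 uM. SteadyGlo luminescence gave expression; GF-AFC fluorescence gave viability.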
S2 tox: Viability Counterscreen for Primary qHTS for Inhibitors of ATXN expression; S2 cells (HEK-293 line with an ATXN2-luciferase reporter) viability, CellTiter-Fluor protease fluorescence, 24 h; Potency, µM (highest dose often 56.7 µM), usual class: cytotoxic; 0.49% of 400,000 active; AID 651635, 2014; also: nearly all actives have a fitted effect of over 40% in size
Each line names hits and unclear results; the compound was inactive in the other large screens; ! = not confirmed by another sample. This is a sample that favours compounds with a hit; in the whole collection about 7.1% have one here. Unless noted, calls follow the shape of the dose curve; as a rule, active = well fitted curve in the direction sought with a large enough effect; inconclusive = small, poorly fitted or top-dose-only effect, or another doubt; inactive = no such curve, though single readings can be large; an effect the other way counts as inactive or inconclusive.

O=C(CCC(=O)N1CCN(c2cccc(Cl)c2)CC1)N1CCN(c2ccccc2)CC1	ATXN2 expr inh inconclusive
CN(CCOc1ccccc1)C(=S)Nc1ccc(OC(F)F)cc1	IL1B secr inh -58
OC(CNC1CCCCC1)COCCOc1ccc(Br)cc1 (centres undefined)	SW480 rereplic inconclusive, MCF10A rerep 16µM
CCOC(=O)Cn1nc(C)c(NC(=O)c2ccc(Cl)c([N+](=O)[O-])c2)c1C	IL1B secr inh -85
CN(C)CCCNc1c2c(nc3ccccc13)CCC2	IL1B secr inh -69, S2 tox inconclusive (no result: ATXN2 expr inh)
CCCN(CCC)S(=O)(=O)c1ccc(Cl)c([N+](=O)[O-])c1	IL1B secr inh -103, MCF10A rerep inconclusive, ATXN2 expr inh inconclusive, S2 tox 24µM
O=C(N/N=C/c1ccccc1)c1c(O)c2ccccc2[nH]c1=O	PINK1 expr mod 8.9µM, S2 tox inconclusive
CCN(CC)S(=O)(=O)c1cc([N+](=O)[O-])ccc1NNC(=O)Nc1ccccc1OC	none
Cc1ccc(Nc2nc(N)c([N+](=O)[O-])c(N3CCOCC3)n2)cc1C	none
COc1cc(NC(C)CCCN)c2ncccc2c1 (centres undefined)	SW480 rereplic inconclusive, ATXN2 expr inh inconclusive, S2 tox 13µM!
O=C(/C=C/c1cccnc1)c1ccccc1O	none (no result: ATXN2 expr inh)
Cc1cc(C)cc(NC(=O)C(NS(=O)(=O)c2cccc3nsnc23)c2ccccc2)c1 (centres undefined)	none (no result: IL1B secr inh, SW480 rereplic, MCF10A rerep)
CCCCSCCCNC(=O)CN1C(=O)COc2ccc(S(=O)(=O)N3CCCC3)cc21	S2 tox inconclusive (no result: IL1B secr inh, SW480 rereplic, MCF10A rerep)
O=C(c1ccco1)N(Cc1ccco1)c1ccc(O)cc1	IL1B secr inh -106, S2 tox inconclusive
COCCN1C=C(C(=O)OC)C(c2ccc(Cl)cc2)C(C(=O)OC)=C1	SW480 rereplic 9.2µM, MCF10A rerep 16µM (no result: S2 tox)
COc1cc(/C=N/N=C2/NC(=O)C(Cc3ccccc3)S2)ccc1O (centres undefined)	MCF10A rerep 18µM, S2 tox inconclusive
CN(C)CC/C=C1\c2ccccc2Sc2cc(F)c(Cl)cc21	IL1B secr inh -93, SW480 rereplic inconclusive, S2 tox inconclusive
CCC(C)NC(=O)CSc1nc2cc3c(cc2c(=O)n1CCCCCC(=O)NCc1ccc2c(c1)OCO2)OCO3 (centres undefined)	none (no result: IL1B secr inh, SW480 rereplic, MCF10A rerep, ATXN2 expr inh, S2 tox)
CC(=O)Nc1ccc(C(=O)OCC(=O)NC(=O)NCc2ccccc2)cc1	none (no result: SW480 rereplic, MCF10A rerep, ATXN2 expr inh)
CN(C)CCN=Cc1c(O)n(-c2ccc(S(=O)(=O)N3CCOCC3)cc2)c(=O)c2ccccc12	SW480 rereplic 18µM
CCOc1ccccc1NC(=O)N(Cc1ccc(C)o1)C1CCN(C(C)=O)CC1	none (no result: IL1B secr inh, SW480 rereplic, MCF10A rerep)
CC(C)c1c(C(=O)N(C)CC2CCCN(C)C2)cnn1-c1nccc(-c2cccs2)n1 (centres undefined)	none (no result: IL1B secr inh, SW480 rereplic, MCF10A rerep, ATXN2 expr inh)
O=C(O)c1cc(O)ccc1N=Nc1ccccc1	IL1B secr inh inconclusive, SW480 rereplic inconclusive, MCF10A rerep 23µM (no result: ATXN2 expr inh)
Cc1ccc(S(=O)(=O)Nc2ccc(N3CCN(C)CC3)nc2)cc1	IL1B secr inh -65, MCF10A rerep inconclusive, S2 tox inconclusive
O=C(COc1cccnc1[N+](=O)[O-])N1N=C(c2ccc(Cl)cc2)CC1c1ccco1 (centres undefined)	none
Cc1ccc2[nH]c(=O)c(CN(Cc3ccc4c(c3)OCO4)Cc3nnnn3Cc3ccco3)cc2c1	IL1B secr inh -59
CCCOc1ccc2c(c1)C(=NN=C(N)N)c1cc(OCCC)ccc1-2	IL1B secr inh -97, SW480 rereplic 18µM, MCF10A rerep inconclusive, ATXN2 expr inh 20µM, S2 tox 25µM
COCCCNCCOc1ccc(C(C)(C)c2ccccc2)cc1	IL1B secr inh -68, SW480 rereplic inconclusive, MCF10A rerep inconclusive
CSc1ccc(CNC(=O)CN2C(=O)C3CCCCN3c3ccc(C(=O)N4CCCC4)cc32)cc1 (centres undefined)	none (no result: IL1B secr inh, SW480 rereplic, MCF10A rerep)
O=C(c1cc([N+](=O)[O-])ccc1N1CCOCC1)N1CCOCC1	none
CC(C)=C1SC(N2CCN(c3ccc(Cl)cc3)CC2)=NC1=O	IL1B secr inh -60.4, ATXN2 expr inh inconclusive
COc1ccc(C)cc1NC(=O)c1ccc2c(c1)N(Cc1cccc(Cl)c1)C(=O)c1ccccc1S2=O (centres undefined)	none (no result: IL1B secr inh, SW480 rereplic, MCF10A rerep, ATXN2 expr inh, S2 tox)
CCN(C)C1CN(Cc2cn(Cc3cc(C)cc(C)c3)nn2)S(=O)(=O)C1 (centres undefined)	IL1B secr inh -52 (no result: SW480 rereplic, MCF10A rerep)
NC(CO)c1csc(Nc2ccc(C(F)(F)F)cn2)n1 (centres undefined)	none (no result: SW480 rereplic, MCF10A rerep)
Cn1cccc1-c1cc2n(n1)CCC(=O)N2CCCC(=O)NCc1cccc(Cl)c1	S2 tox inconclusive (no result: IL1B secr inh, SW480 rereplic, MCF10A rerep)
COc1cc(NC(=O)C2Cc3ccccc3N2C(=O)c2ccccc2)cc(OC)c1 (centres undefined)	none (no result: IL1B secr inh, SW480 rereplic, MCF10A rerep)
Cc1ccc(S(=O)(=O)Cc2nc(-c3ccc(C(=O)NCc4ccccc4F)cc3)oc2C)cc1	none (no result: IL1B secr inh, SW480 rereplic, MCF10A rerep, ATXN2 expr inh, S2 tox)
COc1ccc(Cc2c3cc(OC)c(OC)cc3cc[n+]2C)cc1OC	none
COc1cccc(NC(=S)NC(=O)c2cncc(Br)c2)c1	SW480 rereplic 18.4µM
CCOC(=O)CNc1nc(C#N)nc(N2CCOCC2)n1	IL1B secr inh -89.7, MCF10A rerep inconclusive
Cc1ccc(C(=O)OCC(=O)NC(=O)NCc2ccccc2)cc1C	MCF10A rerep 10µM
CCOc1ccc(NC(=O)CCCn2c(C)c3cnn(-c4ccccc4)c(=O)c3c2C)cc1	none (no result: IL1B secr inh, SW480 rereplic, MCF10A rerep)
CCCOc1ccc2cc(-c3ccccn3)c(=O)oc2c1	SW480 rereplic inconclusive, MCF10A rerep inconclusive, ATXN2 expr inh 3.55µM
Cc1ccc(S(=O)(=O)Nc2ccc3c(c2)nc(CCN2CCCCC2)n3C)cc1	IL1B secr inh -92, SW480 rereplic inconclusive
O=C(NCC(=O)N1CCC(Cc2ccccc2)CC1)c1ccc(Cl)cc1	IL1B secr inh -52
CCOc1ccc(-c2cc(NC(=O)Nc3ccccc3Cl)c(C(=O)OC)s2)cc1	none (no result: IL1B secr inh, SW480 rereplic, MCF10A rerep, ATXN2 expr inh, S2 tox)
O=C(COc1ccccc1)Nc1nc(-c2cccs2)cs1	none
O=C(Nc1ccc(Cl)cc1C(=O)Nc1ccccn1)c1ccco1	IL1B secr inh -52
COc1ccc(N/C=C/C(=O)c2cc(OC)c(OC)c(OC)c2)cc1	SW480 rereplic 5.8µM, MCF10A rerep 5.17µM
